Experiments:
Assay in all cases: PBM binding z-score (relative to random genomic background probes); higher = stronger binding; sequences stand for … in GC…GCGATTGACAGCGTAGAATGAAGG
[1] = system: RARb homodimer (NR concentration 270 nM)
How it was run: (§1)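 For binding z-scores, the reference was random background probes on custom Agilent 4×180K protein-binding microarrays. These arrays were incubated 1 h with ligand-free nuclear receptor dimers in PBS pH 7.4, 2% milk, 0.02% Triton X-100, 1 mM DTT, 0.2 mg/mL BSA and 0.4 mg/ml salmon testes DNA. Fluorescence was scanned after antibody detection of each partner (one per run) and regression-normalized.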

[2] = system: RARg:RXRa (NR concentration 270 nM, RXRa partner concentration 90 nM)
How it was run: as §1

[3] = system: RARg homodimer (NR concentration 270 nM)
How it was run: as §1

[4] = system: RXRa DBDmut IVT, anti-RXR (DBD mutation: RXRa K156A/R161A, NR concentration 90 nM)
How it was run: as §1

[5] = system: RXRa homodimer (NR concentration 180 nM)
How it was run: as §1

[6] = system: THRa:RXRa (NR concentration 90 nM, RXRa partner concentration 90 nM)
How it was run: as §1

[7] = system: THRa homodimer (NR concentration 90 nM)
How it was run: as §1

[8] = system: VDR homodimer (NR concentration 270 nM)
How it was run: as §1

| Sequence | PBM binding z-score [1] | PBM binding z-score [2] | PBM binding z-score [3] | PBM binding z-score [4] | PBM binding z-score [5] | PBM binding z-score [6] | PBM binding z-score [7] | PBM binding z-score [8] |
| --- | --- | --- | --- | --- | --- | --- | --- | --- |
| CCGAGTAAGTTACGAGGGGGCATTCAGTGCGAAT | 1.29 | 1.47 | 0.902 | 1.57 | 1.31 | 2.32 | 0.139 | 2.59 |
| CCTACAGGGCCAAGGTCATTGATCAGTCAAAGCA | 3.47 | 3.94 | 3.71 | 1.5 | 3.32 | 3.46 | 1.93 | 2.91 |
| ATCGAAAGGTCGTGAGGTGAGTTTACAGAAAGGC | 3.38 | 4.69 | 4.07 | 2.26 | 5.37 | 3.57 | 1.5 | 3.12 |
| TTATCAAGGTGAAAGGTCGTTGATGCACGCCTTG | 2.42 | 4.25 | 2.44 | 0.854 | 5.89 | 3.44 | 1.19 | 1.54 |
| ATCGAAAGGTCGTGAAGTGAGTATACAGAAAGGC | 2.17 | 3.85 | 3.56 | 1.38 | 4.35 | 2.18 | 0.0261 | 1.02 |
| TCGAGTAGGTTACGGGGGCCTTCAGGGATGAAGA | 1.03 | 1.81 | 1.33 | 0.49 | 1.47 | 1.95 | 0.405 | 0.302 |
| CCTACTGGGCCAAAGGTCAGTGATTCCAATGCTC | 4.33 | 4.71 | 4.48 | -0.00245 | 4.48 | 2.35 | 0.381 | 0.516 |
| TCGAGTAGGTTACGGGGGCATTCACGGATGAAGA | 2.05 | 3.38 | 2.31 | 1.78 | 3.16 | 2.86 | 1.23 | 2.93 |
| GCTGCTAGGTCAGGTTGGTCTGCTAACGGGTACG | 2.51 | 2.46 | 3.25 | 0.755 | 1.04 | 1.89 | 0.834 | 0.554 |
| CCTACTGGGGCAAAGGTCATTGATTCCAATGCTC | 4.6 | 6.11 | 4.61 | 0.782 | 6.93 | 3.66 | 0.71 | 1.92 |
| CCTACTGGGCCACGAAAGGGCATTGATTCAGTGA | 1.74 | 0.854 | 1.12 | -0.586 | 0.314 | 1.07 | -0.645 | -0.334 |
| TATACAGGGTCTAAGGCCAGAGTACGAATGTCGA | 0.78 | 0.921 | 1.04 | 0.336 | 0.544 | 1.05 | 0.535 | 1.12 |
| CGAATTAGGTCAAAGGACAGTGAAAGGCGACGTA | 3.18 | 4.17 | 4.47 | 1.73 | 3.37 | 3.09 | 1.4 | 0.401 |
| CTATGTAGGTTAAGGAGGTCATTCAGTTTGAAAG | 3.79 | 3.89 | 3.37 | 1.97 | 4.07 | 3.68 | 1.59 | 4.47 |
| CCTGCTAGGACAATGGTCAGCTAAAGCAGCTCGC | -0.0607 | -0.421 | -0.262 | 0.179 | -0.865 | 0.0505 | -0.399 | -0.794 |
| CGTCCGAGGTCAAAGGTCAGTGAAGAGATGACGG | 5.1 | 8.9 | 8.05 | 4.57 | 10.3 | 4.89 | 2.7 | 4.73 |
| TCTACTTGGTCACGGAGGTCACACACGACGGGTA | 4.43 | 5.15 | 5.47 | 1.33 | 5.3 | 3.6 | 3.15 | 3.56 |
| TCTCGGAGGACACGAAAGGGCAGAGCTCGACATC | 2.21 | 1.52 | 2.06 | 0.584 | 0.474 | 1.76 | 0.0765 | -0.17 |
| ATATGTAGGTTAGGGCCATTCAGAAAGTAGGGAA | 1.13 | 0.818 | 0.94 | 0.769 | 0.668 | 1.47 | 0.811 | 0.685 |
| ATACGTAGGTTACATCCGGGTCATTCAGGCTATG | 2.79 | 3.59 | 2.17 | 0.372 | 3.06 | 3.81 | 2.5 | 2.66 |
| TCGAGTAGGTTACGGGAGCATTCAGGGATGAAGA | -0.0117 | 0.484 | 0.553 | -0.267 | 0.792 | 1.89 | -0.885 | -0.591 |
| ATACGTAGGTTATCGGGTCATTCAGTTTGCGCAT | 2.77 | 3.41 | 2.36 | 1.77 | 3.41 | 3.18 | 2.93 | 3.86 |
| ACTAACAGGCCAAGGGTCACTCAAGATTAGTCCG | 4.08 | 4.46 | 4.16 | 1.23 | 4.7 | 2.9 | 0.619 | 1.46 |
| ATCGAAAGGTCGACGAGGTGAGAATACACCGTTT | 3.04 | 4.56 | 4.16 | 1.15 | 4.87 | 4.05 | 0.736 | 0.942 |
| CCGAGTAGGTTACGAGGGGGCATTCAATGCGAAT | 1.91 | 3.12 | 2.47 | 1.05 | 2.2 | 3.78 | 0.33 | 2.09 |
| CTTTGTAGGTTAAGGGGGTCATTCAGTTTGAAAG | 3.99 | 5.28 | 4.16 | 2.79 | 6.08 | 3.97 | 2.08 | 5.68 |

| Sequence | PBM binding z-score [1] | PBM binding z-score [2] | PBM binding z-score [3] | PBM binding z-score [4] | PBM binding z-score [5] | PBM binding z-score [6] | PBM binding z-score [7] | PBM binding z-score [8] |
| --- | --- | --- | --- | --- | --- | --- | --- | --- |
| CGTCTAAGGTCAGCAGGTCAGTGAAAGCGACGTG | 5.24 | 6.82 | 7.53 | 3.01 | 6.01 | 4.47 | 3.96 | 1.86 |
| CCGAGTAGTTTACGAGGGGGCATTCAGTGCGAAT | 1.7 | 1.92 | 1.48 | 2.08 | 1.37 | 2.54 | 0.595 | 3.37 |
| CTTAGTTGGTCAGGAGGTCACACACCGGATATGA | 4.33 | 5.21 | 4.53 | 1.06 | 4.99 | 3.67 | 2.65 | 2.74 |
| TTACGAAGGTGAAAGGTCGTTGATGCACGCCTTG | 2.49 | 4.08 | 2.19 | 0.342 | 5.5 | 2.33 | 0.141 | 1.25 |
| AGTGAAAGTTCAGGACGAGGTAACGTAAAGCACG | 3.13 | 4.55 | 4.38 | 2.84 | 2.54 | 3.93 | 1.95 | 2.34 |
| CTCGAAAGGTCGTCCTCAGGTGAGTATACCAAAC | 3 | 5.29 | 4.2 | 2.35 | 4.82 | 4.13 | 1.94 | 1.84 |
| CGTCCAAGGTAAATGCTAGGTCAGTGAAAGCATT | 2.15 | 1.85 | 1.23 | 0.0865 | 0.316 | 2.53 | 1.11 | -0.194 |
| CCGAGTAGGTTACGAGGGGGCATTCTGTGCGAAT | 2.05 | 3.13 | 2.43 | 1.11 | 1.68 | 3.55 | 0.547 | 2.56 |
| GATACAGGGGCAAGGCCAGAGTACGCGTATTGAT | 1.19 | 0.895 | 1.33 | 0.352 | 0.544 | 0.311 | -0.32 | 0.636 |
| CGTCCAACGTCAAGGTCAGTGAAAGAGACTCGAA | 3.13 | 2.61 | 3.16 | 0.737 | 1.9 | 2.57 | 1.67 | 0.844 |
| TCGAGTAGGTTACGGTGGCATTCAGGGATGAAGA | 0.0468 | 0.487 | 0.23 | -0.239 | 0.829 | 0.835 | -0.365 | -0.35 |
| CAAACTAGGTCACGAAAGGTCAAAGTGGAATGAC | 5.92 | 7.79 | 8.41 | 2.4 | 8.35 | 5.24 | 2.81 | 3.84 |
| AGAACGAGGGCAATGAGTTCATAGCACGGGTGGC | 2.84 | 2.78 | 2.56 | 3.91 | 2.42 | 2.58 | 0.398 | 10.3 |
| GCTGCAAGGTCAACTGATGGTCAGCTAAAGCTCG | 4.71 | 7.17 | 7.04 | 3.75 | 5.7 | 4.18 | 2.31 | 2.53 |
| CCTGCTAGTTCATGGTCAGCTAATCTACAGTATG | 0.96 | 0.833 | 1.06 | 2.43 | 0.309 | 0.298 | -0.142 | 1.09 |
| CCTACTGGGCCGAGGTCATTGATCAGTCAAAGCA | 3.3 | 4.27 | 3.11 | 1.96 | 4.68 | 3.52 | 2.67 | 4.32 |
| GCTTACGGGTCAAAGGTTATGGCATGAATAGAAT | 3.46 | 6.98 | 5.3 | 2.31 | 9.82 | 3.79 | 0.408 | 1.51 |
| CAAACTAGGTCACGAAAGGTCAAAATCGAATGAC | 5.7 | 7.53 | 8.09 | 2.25 | 8.44 | 4.89 | 2.42 | 3.13 |
| CTCGAAAGGTCGGTTGAGGTGAGTAAACGGATAA | 2.42 | 2.86 | 2.8 | 0.85 | 2.46 | 4.97 | 1.19 | 0.238 |
| CCTACTGGGCAAAAAAGGTCATTGATGCCGATAA | 4.17 | 4.03 | 4.11 | 0.33 | 4.81 | 3.57 | 0.0156 | 2.05 |
| CTATGTAGGTTAATGGGGTCATTCAGTTTGAAAG | 3.6 | 4.72 | 3.17 | 3.07 | 6.2 | 4.28 | 3.09 | 7.21 |
| TCGAGCAGGTTACGGGGGCATTCAGGGATGAAGA | 2.18 | 3.37 | 2.29 | 1.34 | 2.92 | 3.65 | 0.993 | 2.9 |
| CATACACGGTCAGCTAGGCCAGAGTAGGGACGGC | 1.5 | 1.24 | 2.04 | -0.438 | 0.355 | 0.226 | -0.129 | -0.286 |
| CCGAGTAGGTTACGAGGGCGCATTCAGTGCGAAT | 0.436 | 0.647 | 0.287 | -0.122 | 0.655 | 0.838 | -0.711 | 0.0173 |
| ATATGTAGGTTACGGTCATTCAGAAAGTAGGGAA | 2.42 | 2.34 | 2.47 | 0.852 | 1.64 | 2.08 | 0.831 | 0.93 |
| CTCGAAAGGTCGAGCTCAGGTGAGTATACCAAAC | 2.85 | 4.89 | 4.58 | 1.39 | 4.04 | 4.03 | 0.791 | 0.31 |
